HSF1 activator = increases HSF-1 driven luciferase reporter signal; 300,000 compounds, 1.7% hits; NIH3T3-HGL HSF-1 luciferase reporter, MG132, 8 h; 100% = twice DMSO control signal; activation, % at 9 µM; AID 504408;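 active = mean replicate activation of at least 50% with a set share of replicates each reaching 50%; inconclusive = only one of those two conditions met; inactive = mean below 50% and too few replicates reaching it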;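 note: 0% = median of the neutral control wells and 100% = twice that signal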
Wnt bcat act = activates Wnt/beta-catenin signaling in a reporter cell assay. activator, plate reader. activation, % at 9.35 µM. 300,000 compounds, 1.2% hits. AID 743398; in the data active = activation above about 30%, passing the limit was not always enough; inconclusive = no clear call, values can overlap the other calls;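 note: 0% = neutral control wells and 100% = positive control wells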
SMARCA2 activ = activators of SMARCA2 function | MG213 cells, MMTV-luciferase reporter, dexamethasone, overnight | activation, % at 9.1 µM | 370,000 compounds, 1% hits; in the data active = activation above about 7.8%;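 note: 0% = vehicle wells and 100% = reference activator wells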
MITF act = increases MITF-driven TRPM1 promoter luciferase signal; activation, % at 12.5 µM; 300,000 compounds, 0.75% hits; AID 588334; SK-MEL-5 TRPM1-promoter luciferase, 24 h; % of positive control, neutral wells = 0;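 active = mean activation of at least 80% with every replicate also reaching 80%; inconclusive = mean reaches 80% but some replicate falls short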;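 note: 0% = neutral control wells and 100% = parthenolide positive control wells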
esBAF inh = blocks esBAF chromatin remodeling in mouse ES cells; reporter increase, % at 12.5 µM; AID 602393; Bmi1-luciferase knock-in reporter, 24 h; 100% = twice the neutral-well signal; 350,000 compounds, 2% hits; in the data active = activation above about 40%; inconclusive = no clear call, values can overlap the other calls;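 note: 0% = median of the plate's neutral control wells and 100% = double that signal; a rise in the Bmi1 reporter signal indicates esBAF inhibition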
HSF1 inh = HSF1 inhibition. AID 2098. 300,000 compounds, 0.77% hits. activity change, negative = inhibition, % at 7.5 µM (by protocol). NIH3T3-HGL HSE-luciferase, MG132-induced, luminescence 8 h; stronger effect = lower value;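 active = more than half of replicate wells show activity change below -50%, luminescence cut by over half; inconclusive = some wells, but at most half, below -50%; inactive = no replicate well below -50%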;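 note: luciferase reports HSF-1 transcriptional activity via heat shock element; 0% = median of DMSO wells and -100% = zero luminescence signal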
Numbers without * were called inactive; u = inconclusive; x = no result shown. This is a sample that favours compounds with a hit; in the whole collection about 4.3% have one here.

SMILES	HSF1 activator	Wnt bcat act	SMARCA2 activ	MITF act	esBAF inh	HSF1 inh
Cc1cccc(OCCNc2ccc(C(F)(F)F)cc2[N+](=O)[O-])c1	-17.6	x	-0.7	90.3*	x	4.1
O=C(C[C@@H]1C[C@H]2c3cc(NC(=O)NC4CCCC4)ccc3O[C@H]2[C@H](CO)O1)NCc1ccncc1	x	x	x	x	-2.0	x
CO[C@@H]1CC[C@H]2CCN(C)C(=O)[C@H](C)CN(C)C(=O)c3cc(C#N)ccc3OC[C@H]1O2	x	x	x	x	0.5	x
CCn1c(COc2ccccc2)nc2ccccc21	7.5	-4.7	1.4	25.8	58.0*	6.2
Cc1ccc(NC(=O)n2ncc3c(C)cccc32)cc1F	61.0*	18.0	7.7	18.0	x	30.9
CC=Cc1ccc2n(c1=O)C[C@H]1[C@H](CO)[C@@H](C(=O)N(C)C)N(C(=O)CC3CC3)[C@@H]21 (mixture of isomers)	x	x	x	x	-1.5	x
O=C(CC(Nc1ccccc1Cl)C(=O)OCC(=O)c1cccs1)c1ccccc1 (stereo not given)	-61.0	26.0	0.8	x	x	-58.2*
C/C(=C\C(=O)c1ccccc1)Nc1ccc2c(c1)OCO2	32.8	7.8	2.4	59.5	x	6.0
Cc1[nH]n(-c2ccccc2)c(=O)c1N=Nc1ccc2c(c1)OCO2	-58.1	49.6*	-0.6	48.5	64.4*	u
COc1cccc(NC(=O)Cc2ccccc2)c1	-5.0	u	5.3	69.2	63.6*	3.1
O=C(NCC[C@@H]1CC[C@@H](NS(=O)(=O)c2ccc(F)cc2)[C@@H](CO)O1)Nc1ccc(Cl)cc1	x	x	x	x	18.4	x
C[C@H](CO)N1C[C@H](C)[C@@H](CN(C)S(=O)(=O)c2ccc(F)cc2)Oc2cc(C3=CCCCC3)ccc2S1(=O)=O	x	x	x	x	1.7	x
O=C(C[C@H]1CC[C@@H](NC(=O)C2CCOCC2)[C@@H](CO)O1)NCC1CCCCC1	x	x	x	x	5.6	x
COc1ccc(-c2coc3c(C(=O)NCCN(C)C)cccc23)c(C)c1	x	-3.1	-3.9	x	-2.5	x
CCCNC(=O)Cn1cnc2sc(C(=O)Nc3ccc4c(c3)OCO4)c(C)c2c1=O	16.6	5.6	x	26.3	9.5	3.0
Nc1nc(-c2cc3ccccc3o2)cs1	62.4*	55.6*	3.3	102.3*	u	47.6
COc1ccc(CN(C)C[C@H]2Oc3c(NS(=O)(=O)c4c(C)noc4C)cccc3C(=O)N([C@H](C)CO)C[C@H]2C)cc1	x	x	x	x	-3.4	x
Cc1ccccc1CNC(=O)Nc1cccs1	x	x	5.2	34.0	14.8	x
CC(C)(C)c1ccc(NC(=O)c2ccc(=O)[nH]n2)cc1	49.5	32.7*	1.2	97.4*	14.4	28.4
O=C(NCc1cccs1)c1ccccc1C(=O)NCc1cccs1	-2.6	-0.4	-2.7	13.2	-5.1	-9.0
COc1cc(OC)c(C(=O)Nc2ccc3ccccc3c2)cc1OC	34.9	x	x	72.3	53.7*	23.1
Cc1noc(C)c1NC(=O)Nc1cccc2c1O[C@@H](CN(C)C(=O)Nc1ccccc1)[C@@H](C)CN([C@H](C)CO)C2=O	x	x	x	x	-1.9	x
Cc1cccc(/C=N\NC(=O)c2ccc(Cl)cc2)c1O	259.5*	3.0	-0.5	-16.1	x	208.5
Nc1ccc2c(c1)Cc1cc([N+](=O)[O-])ccc1-2	23.4	7.5	2.7	u	x	-5.0
CC(=O)N(C)C[C@H]1Oc2cc(C#Cc3ccncc3)ccc2S(=O)(=O)N([C@H](C)CO)C[C@@H]1C	x	x	x	x	-1.5	x
SMILES	HSF1 activator	Wnt bcat act	SMARCA2 activ	MITF act	esBAF inh	HSF1 inh
CN(C)C=Nc1ccc2nc3c(cc2c1)[nH]c1ccccc13	43.3	39.1*	7.6	68.1	2.5	35.0
C[C@@H]1CN([C@@H](C)CO)C(=O)c2cc(C#CC3CCCC3)cnc2O[C@H]1CN(C)C(=O)c1ccncc1	x	x	x	x	10.1	x
CC(/C=N/NC(=O)Cn1cnc2ccccc21)=C\c1ccccc1	-75.2	-1.9	-4.2	-4.1	-8.2	-65.8*
CCCc1ccc2oc(C(=O)N3CCC(COC)C3)c(C)c2c1 (stereo not given)	60.9*	11.2	6.3	103.0*	54.5*	32.6
C(/C=C/c1ccccn1)=C\c1ccccc1	60.9*	41.8*	4.2	65.1	x	21.7
O=C(O)/C=C/C(=O)Nc1cc(F)ccc1F	-77.3	-0.4	-3.0	-4.0	0.9	-71.5*
C[C@@H]1CCCCO[C@H](CN(C)Cc2ccc3c(c2)OCO3)[C@H](C)CN([C@H](C)CO)C(=O)c2cc(NC(=O)Nc3ccc(C(F)(F)F)cc3)ccc2O1	x	x	x	x	4.1	x
Nc1nnc(SCC(=O)c2ccco2)s1	22.7	x	-2.9	x	x	2.5
CC(C)NC(=O)N(C)C[C@H]1Oc2cc(C#CCN(C)C)ccc2S(=O)(=O)N([C@H](C)CO)C[C@@H]1C	x	x	x	x	1.1	x
COc1ccc(S(=O)(=O)Nc2ccc3c(c2)C(=O)N([C@H](C)CO)C[C@@H](C)[C@@H](CN(C)CC2CC2)O3)cc1	x	x	x	x	-0.8	x
O=C(Nc1ccc(Cl)cc1)N1CCC(c2ccccc2)C1 (stereo not given)	75.8*	55.8*	0.1	115.8*	x	57.7
CC(=O)C(C)Oc1ccc2c3c(c(=O)oc2c1)CCCCC3 (stereo not given)	31.9	x	6.1	u	65.8*	9.9
CC(=O)c1ccc(NC(=O)CSc2nccn2CCc2ccccc2)cc1	45.7	25.0	0.2	51.8	78.5*	20.4
O=C(NCCc1ccccc1)C(c1cccs1)N(C(=O)CCl)c1ccc(Cl)cc1 (stereo not given)	-95.7	x	-11.9	-85.6	x	-95.3*
COc1ccc(CNC(=O)c2ccncc2)cc1	1.0	0.9	-2.1	-2.6	-0.5	-5.2
COc1cccc(S(=O)(=O)N[C@@H]2C=C[C@@H](CC(=O)NCc3ccccc3)O[C@H]2CO)c1	x	x	x	x	12.3	x
Nc1nc2ccc(O)cc2s1	17.8	2.3	-0.6	x	-9.5	-3.2
CCOC(=O)c1c(C)[nH]c(O)c1C=Nc1ccccc1	-5.4	1.9	6.0	x	0.7	5.3
O=C(N/N=C/C(Br)=C/c1ccccc1)c1cccnc1	82.2*	-20.3	5.3	x	x	71.5
CN(C)c1ccc(/C=C/c2ccc3ccccc3n2)cc1	-87.2	x	x	-67.3	-49.3	-84.9*
Cc1ccc(C(=O)c2oc3ccccc3c2N)cc1	24.9	x	1.6	32.2	87.6*	10.1
Cc1noc(C)c1COc1ccc(C(=O)OCc2nnc(-c3ccc(Cl)cc3)o2)cc1	0.9	-6.3	-8.1	-1.5	11.5	4.6
